Among all 320,000 compounds or so, about 9,100 (2.8%) were called active. A call without a number means that no potency is given here. Inconclusive results (about 3%) are left out. The sample as a whole holds a higher share of actives than the screen did. A number with no mark means an inactive call. Calls follow the shape of the dose curve; as a rule, active = well fitted activation curve with a large enough effect; inconclusive = small, poorly fitted or top-dose-only effect; inactive = no such curve, though single readings can be large or run the other way.
Test: qHTS Assay for Rab9 Promoter Activators; also: nearly all actives have a fitted effect of over 60% in size
Conditions: Huh7 Rab9 promoter-luciferase reporter, luminescence, 24 h; series mostly up to 9.22 µM
From the text: NIH Chemical Genomics Center [NCGC] NIH Molecular Libraries Probe Production centers Network [MLPCN] MLPCN Grant: MH089537-01 Assay Submitter (PI): Yiannis A. Ioannou NCGC Assay Overview: Niemann Pick Type C (NPC) is a rare neurodegenerative lipidosis that is characterized by lipid storage in the endosomal/lysosomal system. Treatment modalities for this devastating disease are currently non-existent due to the severe obstacles associated with accessing the central nervous system with proteins or genes (Ioannou, 2000). We have developed a new paradigm, termed "Orphan Receptor Bypass Therapy" (ORByT), to address these disorders. This paradigm posits the existence of endogenous "suppressor" proteins whose expression can dramatically improve LSD pathogenesis. The goal is the identification/discovery of small chemical compounds that can modulate the expression of these proteins and provide a new treatment modality for these devastating disorders. One such protein whose overexpression reverses aspects of the NPC phenotype is Rab9. We have developed and optimized a cell based luciferase reporter assay in 1536 well format for the identification of up-regulators of the Rab9 promoter.
The Rab9 promoter is cloned in front of the luciferase reporter gene, therefore […] promoter activation results in luciferase expression. Frozen stock of the Rab9 promoter transfected Huh7 cells were obtained from the laboratory of Dr. Yiannis Ioannou (The Mount Sinai School of Medicine, New York, NY). Cells were propagated and maintained at NCGC in medium containing RPMI-1640 supplemented with 10% FBS, 2mM L-glutamine, and 50ug/ml penicillin/streptomycin. Cells were harvested in and plated for assays in OP-MEM I reduced-serum medium supplemented with 10% FBS. The Amplite luciferase reporter gene assay kit was purchased from ABD Bioquest and prepared/stored according to manufacturers recommendations. qHTS Assay Setup: 1.Dispensed 5ul of Huh7 cells stably expressing Rab9-luciferase at a density of 1500 cells per well 1536-well plates. 2.Incubate cells at 37C, 5% CO2, and 95% humidity for 2 hours. 3.Transferred 23nl per well of compound in DMSO solution. 4.Incubated at 37C, 5% CO2, and 95% humidity for 24 hours. 5.Dispensed 3ul per well of Amplite reagent(ABD Bioquest) per well. 6.Incubate at ambient for 10 minutes. 7.Read using the luminescence protocol on the ViewLux plate reader (Perkin Elmer).
Potency is read from the fitted curve at half-maximal effect.

Structure (SMILES) | Potency | activation, negative = inhibition
Cc1nc(Cl)cc(N/N=C/c2ccccc2)n1 | inactive | –
O=C(Nc1cccc(S(=O)(=O)N2CCCCC2)c1)c1ccc2c(c1)OCO2 | inactive | –
CN(C)S(=O)(=O)c1ccc2oc(SCC(=O)Nc3ccccc3F)nc2c1 | 1.41 µM (active) | –
Cc1ccc(C)c(NC(=O)COC(=O)CSc2ccccc2)c1 | inactive | –
CN(Cc1ccccc1)C(=O)CSc1nc2ccccc2[nH]1 | inactive | –
Cc1noc(C)c1COc1ccc(C(=O)NCCOc2ccccc2)cc1 | inactive | –
NNC(=O)c1ccc(Cl)cc1Cl | inactive | –
Cc1ccc(/C=C/C(=O)OCC(=O)NCc2ccc(Cl)cc2)o1 | inactive | –
NS(=O)(=O)c1ccc(CNC(=O)c2cccc(S(=O)(=O)N3CCc4ccccc43)c2)cc1 | inactive | –
Cc1nonc1NC(=O)CSc1nc2ccccc2cc1C#N | inactive | –
Cc1cc(C(=O)OCC(=O)Nc2nnc(C(C)C)s2)c2ccccc2n1 | inactive | –
C/C(N)=C(/C#N)C(=O)COC(=O)CNS(=O)(=O)c1ccc(C)cc1 | inactive | –
COc1ccc(-c2nc(-c3ccccc3)no2)c(OC)c1 | 3.98 µM (active) | –
Nc1nnc(SCC(=O)NCC(=O)Nc2ccc(F)c(F)c2F)s1 | inactive | –
Cc1c(C(C)CCCO)oc(=O)c2c1Oc1c(C)c(C(C)C[C@@H](C)O)oc(=O)c1C2 (stereo not given in full) | inactive | –
CCOc1ccc(NS(=O)(=O)c2ccc(Cl)c(C(=O)N(C)Cc3cccnc3)c2)cc1 | inactive | –
O=C(Nc1cc(C(F)(F)F)ccc1Cl)c1cc(C2CC2)on1 | inactive | –
O=C(COC(=O)c1c(Cl)cccc1Cl)Nc1cccc(S(=O)(=O)NC2=NCCCCC2)c1 | inactive | –
O=C(Nc1ccc(Cl)cc1)c1cccc(OC(=S)N2CCOCC2)c1 | inactive | –
COc1ccc(C(=O)CSc2nnc(NC(=O)C3CC(=O)N(c4cccc(OC)c4)C3)s2)cc1 (stereo not given) | inactive | –
CN(C(=O)c1ccccn1)c1nnc(-c2ccccn2)s1 | 3.55 µM (active) | –
CN(CC(=O)Nc1ccc(OC(F)(F)F)cc1)C(=O)C1CCC1 | inactive | –
Nc1ncnc2c1c(I)cn2[C@@H]1C[C@H](N)[C@@H](O)[C@H]1O | inactive | –
Cc1cc(C(F)(F)F)nn1-c1nc(-c2ccco2)cc(C(F)(F)F)n1 | inactive | –
O=C(CCNC(=O)c1ccccc1Cl)NCc1ccco1 | inactive | –
NC(=O)c1sc2nc3c(c(-c4ccccc4)c2c1N)CCC3 | inactive | –
COc1ccc(C2COC(=O)C2=N)c(NC(=O)c2ccccc2)c1 (stereo not given) | inactive | –

Structure (SMILES) | Potency | activation, negative = inhibition
COc1ccc(OC)c(/C=C/C(=O)c2ccc3c(c2)OCO3)c1 | inactive | –
CC(Oc1ccc(F)cc1F)C(=O)/C=C/N(C)C (stereo not given) | inactive | –
CCOCCCn1c(SCC(=O)Nc2cc(OC)ccc2OC)nc2ccccc2c1=O | inactive | –
COc1ccc([N+](=O)[O-])cc1NC(=O)CCc1ccccc1 | inactive | –
CCn1c(SCC(=O)Nc2nccs2)nnc1-c1ccco1 | inactive | –
Cc1ccc(C(=O)Cn2cc([N+](=O)[O-])nc2C)cc1 | inactive | –
CSCCNC(=O)c1ccc2nc(Cc3ccccc3F)oc2c1 | 2.82 µM (active) | –
Cc1ccc(NS(=O)(=O)c2ccc3c(c2)CC(=O)N3)cc1Cl | inactive | –
COc1ccc2nc(NC(=O)c3ccc(Br)s3)sc2c1 | 2.24 µM (active) | –
C=CCn1c(=NC(=O)c2cccs2)sc2cc(NC(C)=O)ccc21 | 3.98 µM (active) | –
O=C(CNC(=O)c1ccc2ccccc2c1)Nc1ncccc1O | inactive | –
CN(Cc1ccc(F)cc1)C(=O)COc1ccc2ccccc2c1 | inactive | –
COC(=O)c1ccc(CSc2ccc(S(=O)(=O)N3CCCCC3)cn2)cc1 | inactive | –
CN(C)C(CNC(=O)c1cccc(C#N)c1)c1ccco1 (stereo not given) | inactive | –
CSc1ccccc1NC(=O)COC(=O)CCCOc1ccc(C)cc1 | inactive | –
O=C1/C(=C/c2ccc3c(c2)OCO3)CCC/C1=C\c1ccc2c(c1)OCO2 | inactive | –
O=C(NCC1(N2CCCCC2)CCCCC1)c1ccc(NS(=O)(=O)c2ccc(F)cc2)cc1 | inactive | –
O=C(CNC(=O)OCc1ccccc1)NC1CCCCNC1=O (stereo not given) | inactive | –
C=CCSc1nnc(NC(=O)c2ccc(NC(C)=O)cc2)s1 | inactive | –
Cc1ccc(C(=O)Oc2coc(CSc3nnc(NC(=O)c4cccs4)s3)cc2=O)cc1C | inactive | –
COc1ccc([C@H]2CC(=O)C=C(c3ccc(OC(F)(F)F)cc3)C2)cc1OC | inactive | –
O=C(CCc1ccccc1F)N1CCN(c2ccccc2)CC1 | inactive | –
O=C(c1ccncc1)N1CCN(c2ccc3ccccc3n2)CC1 | inactive | –
CC1CCCCC12NC(=O)N(CC(=O)OCC(=O)NCc1ccc(F)cc1)C2=O (stereo not given) | inactive | –
Cc1nnc(C)n1/N=C/c1ccc(C(C)C)cc1 | inactive | –
CC(=O)NC(=S)Nc1ccc(NC(=O)c2cccnc2)cc1 | inactive | –
CCn1c2ccc(F)cc2c2nnc(SCCN3CCOCC3)nc21 | inactive | –

Structure (SMILES) | Potency | activation, negative = inhibition
C=CCNc1cnn(-c2ccc(C)cc2)c(=O)c1Cl | 3.55 µM (active) | –
CCCCn1nc(C(=O)Nc2cccc(C(=O)NC3CC3)c2)c2ccccc2c1=O | inactive | –
CCOc1ccc(OCc2cccc(C(=O)N(CC)CC)c2)cc1 | 0.141 µM (active) | –
CC(C)(C)OC(=O)N[C@H](C(=O)OC(C)(C)C)c1ccc(Br)cc1 | inactive | –
CCCn1c(N)c(N(CCOC)C(=O)C2CCCC2)c(=O)[nH]c1=O | inactive | –
CC(C)N(C(=O)CN1CCN(S(=O)(=O)c2ccc(Br)s2)CC1)C(C)C | inactive | –
Fc1ccc(COc2cccc(-c3n[nH]c(=S)o3)c2)cc1 | inactive | –
CCC(=O)Nc1ccc(-c2ccc(N3CCCCC3)nn2)cc1 | 1.58 µM (active) | –
O=C(N/N=C/c1ccc2c(c1)OCO2)C(=O)N1CCCC1 | 2.82 µM (active) | –
Cc1ccc(C(=O)NCC(c2cccs2)N(C)C)cc1S(=O)(=O)N1CCOCC1 (stereo not given) | inactive | –
Cc1nn(C)c(Cl)c1CN1CCC(n2nccc2NC(=O)C2CCCC2)CC1 | inactive | –
CCOC(=O)Cc1csc(SCC(=O)Nc2ccc(C)cc2F)n1 | inactive | –
CC(=O)c1cc(C#N)c(SCC(=O)Nc2nccs2)nc1C | 1.26 µM (active) | –
Cc1cc2oc(C(=O)Nc3c(C)n(C)n(-c4ccccc4)c3=O)c(C)c2cc1Cl | inactive | –
CCOc1cc(CNCc2ccccn2)ccc1OCC(=O)NC(C)(C)C | inactive | –
Cc1cccc(NC(=O)NC(=S)NC(=O)c2ccccc2)c1 | inactive | –
O=C(NC(=S)NC1CCCCC1)c1ccc(Cl)cc1 | inactive | –
COc1ccc(C(=O)NCCSc2ccccc2C)cc1 | 0.794 µM (active) | –
CCOc1ccccc1NC(=O)NC1CCCCCCC1 | inactive | –
COc1ccc(F)cc1C(=O)COC(=O)c1n[nH]c(=O)c2ccccc12 | inactive | –
N#Cc1ccc(CSc2nnc3ccccn23)cc1 | inactive | –
COc1ccc(S(=O)(=O)N2CCN(C(C)C(=O)Nc3ccc(C(C)C)cc3)CC2)cc1 (stereo not given) | inactive | –
O=C(COC(=O)c1ccncc1)c1ccccc1 | inactive | –
Cc1ccc(C(=O)OCC(=O)Nc2ccc(Cl)cn2)cc1S(=O)(=O)N1CCOCC1 | inactive | –
O=C(CN1CCN(c2ccccn2)CC1)N1CCc2ccccc21 | inactive | –
COc1ccc(CN2C(=O)C(C)S/C2=N/N=C/c2ccco2)cc1 (stereo not given) | 2.82 µM (active) | –
CC(C)c1nc2cc(C(=O)NC(C)c3cnn(C)c3)ccc2o1 (stereo not given) | inactive | –

Structure (SMILES) | Potency | activation, negative = inhibition
O=C(Nc1ncccc1O)c1ccc(S(=O)(=O)N2CCCCCC2)cc1 | inactive | –
COc1ccc(C(C)(C)C)cc1NC(=O)CCN1C(=O)C2CCCCC2C1=O (stereo not given) | inactive | –
O=C(COC(=O)Cc1ccc(Br)cc1)Nc1ccc(N2CCOCC2)cc1 | inactive | –
COc1ccccc1-c1nc(SC)n[nH]1 | inactive | –
O=C(Nc1ccccc1N1CCN(c2ccccc2)CC1)c1cccc(F)c1 | inactive | –
CC(=O)c1cc(C#N)c(SCC(=O)C(C)(C)C)nc1C | 2.51 µM (active) | –
O=C(CSC(=S)N1CCOCC1)c1cc(Br)cc(Br)c1O | inactive | –
O=C(NCCCn1ccnc1)c1cc(-c2ccccc2)on1 | 3.98 µM (active) | –
O=C1OC2(CCCCC2)CC2=C1C1O[C@](c3ccsc3)(Cc3ccccc31)O2 | – | 1.46% [at 1.84 µM]
Clc1ccc2nc(CSc3ccccc3)cn2c1 | 0.316 µM (active) | –
CC(C)c1ccc(Nc2ncccc2C#N)cc1 | 3.55 µM (active) | –
CC(C)Cc1nnc(NC(=O)CCc2ccccc2)s1 | inactive | –
COc1ccccc1C(=O)Nc1ccc(OCC(=O)N2CCCCC2)cc1 | inactive | –
O=C(NCC1CCC(C(=O)O)CC1)OCc1ccccc1 (stereo not given) | inactive | –
CCN(CC)c1ccc(NC(=O)c2ccc(Cl)nc2)cc1 | inactive | –
O=C(CN(C(=O)CCC(=O)Nc1nccs1)c1ccc(F)cc1)NCc1ccc2c(c1)OCO2 | inactive | –
Cc1nn(CC(=O)Nc2nc3ccccc3s2)c(C)c1[N+](=O)[O-] | inactive | –
Cc1ccc(-c2csc(NC3OC(=O)c4ccccc43)n2)cc1 (stereo not given) | inactive | –
Cc1nn(Cc2ccc(Cl)cc2)c(Cl)c1/C=N/NC(=O)c1cccnc1 | inactive | –
O=C(CCNC(=O)c1ccc(Br)cc1)NCCCc1ccccc1 | inactive | –
CCCCc1ccc(NC(=O)CN2C(=O)NC(Cc3ccccc3)C2=O)cc1 (stereo not given) | inactive | –
Cc1cc(NC(=O)CSc2nc3c(cc2C#N)CCCCC3)no1 | 2 µM (active) | –
Cc1ccc(OCCCC(=O)Nc2ccc3c(c2)OCCO3)cc1 | inactive | –
CN(C)c1cc2c(Nc3ccc4c(cnn4Cc4ccccc4)c3)ncnc2cn1 | – | -30.6% [at 46.1 µM]

— PubChem BioAssay AID485297 (National Center for Advancing Translational Sciences (NCATS), 2010)
